The results in this text go back to PubChem BioAssay AID743287 (Broad Institute, 2014).

The whole screen tested about 370,000 compounds, of which about 2,300 (0.62%) were called active. This excerpt belongs to a sample that is enriched for actives. Values without a mark were called inactive.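 The calls were made as follows: active = lowest replicate activation of at least 40%, so every replicate reaches that level; inactive = the rest.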

This assay can be described thus: GLuc luminescence reporter in INS-1E cells, primary screen for activators of glucose-dependent secretion of insulin (AID 743287).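 Also: 0% = median of neutral control wells and 100% = median of IBMX positive control wells.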 Particulars: INS-1E GLuc reporter insulin secretion, 2-3 h, at 16.6 µM, stronger effect = higher value.
On to `COCCNc1nc(N)c([N+](=O)[O-])c(N2CCCCCC2)n1`, for which the activation was 52.3% (active).
As for `O=C(CN(CC1CCCO1)C(=O)CNS(=O)(=O)c1ccccc1)NCc1ccccc1` (centres undefined), the activation is 1.79%.
For `O=C(Nc1ccc(S(=O)(=O)Nc2ncccn2)cc1)c1cncc(Br)c1`, the activation was 1.33%.
With `O=C(O)c1ccc(-n2nc(-c3ccccc3)c3ccccc3c2=O)cc1`, the activation was 65.3% (active).
On to `Cc1ccc(S(=O)(=O)CCC(=O)OCc2ccccc2)cc1`, for which the activation is -1.88%.
As to `Cc1cccc(-c2ccc(C3[C@@H]4CN(C(=O)Nc5ccc(C(F)(F)F)cc5)C[C@H]3N4)cc2)c1` (some centres undefined), the activation is 763% (active).
Take `O=C(CCN1C(=O)C2C3C=CC(C3)C2C1=O)Nc1ccccc1F` (centres undefined): the activation is 3.2%.
On to `Nc1nc2c(Br)ccc(Br)c2cc1C(=O)NCCc1ccccc1`, for which the activation is 41.1% (active).
Regarding `O=C(COC(=O)c1cccc(Cl)c1)Nc1ccc2[nH]c(=O)[nH]c2c1`, the activation is 5.13%.
Consider `COc1ccccc1S(=O)(=O)N[C@@H]1C=C[C@H](CC(=O)NCc2cccc(F)c2)O[C@H]1CO`, for which the activation is 10.3%.
As for `COc1ccccc1NC(=O)N1CCCCN2[C@@H](CO)[C@@H](c3ccc(C#Cc4ccccc4)cc3)[C@@H]2C1`, the activation was -22.8%.
For `Cc1ccnc(NS(=O)(=O)c2ccc(NC(=O)c3oc4ccccc4c3C)cc2)n1`, the activation is -7.58%.
For `S=C(NCCCc1cnc[nH]1)NCCCN(Cc1ccc(Cl)c(Cl)c1)c1ccc(Br)cn1`, the activation is 17%.
Under `COC(=O)CSc1nc2ccccc2c(=O)n1Cc1ccccc1` stands 50% (active); under `Cc1ccc(COC(=O)CN2C(=O)NC3(CCCC3)C2=O)cc1`, 6.93%.
Take `CCS(=O)(=O)Nc1ccc2c(c1)C(=O)N(C)[C@H]1CC[C@@H](CC(=O)N3CCCCC3)O[C@H]1CO2`: the activation is -5.88%.
Take `COc1ccc(NC(=O)N(C)C[C@H]2Oc3c(NC(=O)Nc4cccc5ccccc45)cccc3C(=O)N([C@H](C)CO)C[C@@H]2C)cc1`: the activation was -5.46%.
Turning to `Clc1ccc(Cl)c(Oc2ccc(Oc3nc(Cl)ccc3Cl)cc2)n1`, the activation was 43.2% (active).
Under `Cc1ccc(F)c(NC(=O)CCOc2ccccc2C)c1` stands -15%.
As to `Oc1c(Br)cc(/C=N/NC(=S)NCC2CCCO2)cc1Br` (centres undefined), the activation is -34.5%.
With `Cc1cccc(-c2c(NC(=O)c3ccco3)oc3ccc(Cl)cc3c2=O)c1`, the activation is -13.2%.
Take `C[C@@H]1CN([C@@H](C)CO)S(=O)(=O)c2ccc(-c3ccncc3)cc2O[C@@H]1CN(C)C(=O)C1CCC1`: the activation is 7.69%.
`COc1ccc(CCNC(=O)CCC(=O)NC2CCCCC2)cc1OC`: the activation was -1.71%.
Regarding `O=C(COc1ccccc1O)NC1CCCC1`, the activation is 11.6%.
Under `COc1ccc2c3c(n(C)c2c1)[C@H](CO)N(C(=O)c1ccncc1)CC31CCN(CC2CC2)CC1` stands 14.2%; under `Cc1cc(NC(C)C)n2c(nc3ccccc32)c1C#N`, 4.84%.
For `C[C@H]1CN([C@@H](C)CO)C(=O)c2c(c3ccccc3n2C)-c2ccccc2CO[C@@H]1CN(C)C(=O)Nc1ccnc(N2CCOCC2)c1`, the activation was -10.3%.
As to `CC1CCN(c2nc3c(c(=O)[nH]c(=O)n3C)n2CCCc2ccccc2)CC1`, the activation was 3.62%.
In the case of `C[C@@H]1CN([C@@H](C)CO)C(=O)c2cccc(NC(=O)C3CC3)c2O[C@@H]1CN(C)C` it was 21.1%.
`CC(=O)N1[C@H](CN(C)S(=O)(=O)c2ccccc2)[C@H](c2ccccc2)[C@@H]1CO`: the activation is 2.97%.
Under `O=C(C[C@H]1CC[C@H](NC(=O)CCN2CCCCC2)[C@@H](CO)O1)Nc1ccccc1` stands 33.8%.
In the case of `CCOC(=O)c1sc2nc(C)nc(SCC(N)=O)c2c1C` it was 13.1%.
As to `c1ccc(-c2ccccc2OCCN2CCCCC2)cc1`, the activation is 53.2% (active).
Consider `CC(C)c1ccc(NS(=O)(=O)c2cn(C)c(=O)n(C)c2=O)cc1`, for which the activation was 18.1%.
With `C[C@@H]1CN([C@@H](C)CO)C(=O)c2cc(NC(=O)Nc3ccccc3)ccc2O[C@H]1CN(C)S(=O)(=O)c1ccccc1`, the activation is 6.36%.
`C[C@H](O)C#Cc1ccc2c(c1)O[C@H](CN(C)C(=O)C1CCCCC1)[C@@H](C)CN([C@H](C)CO)S2(=O)=O`: the activation was 4.13%.
As for `CCN(CC)S(=O)(=O)c1ccc2nc(COC(=O)c3n[nH]c4ccccc34)[nH]c2c1`, the activation was 57.7% (active).
With `C[C@H](CO)N1C[C@H](C)[C@@H](CN(C)Cc2ccccc2)Oc2c(NC(=O)CCCCCC(=O)Nc3ccccc3N)cccc2C1=O`, the activation is -7.28%.
As to `CCOC(=O)C1(Cc2cccc(OC)c2)CCCN(C(=O)CCSC)C1` (centres undefined), the activation was 51.6% (active).
In the case of `CC(C)NC(=O)N(C)C[C@H]1Oc2ccc(NS(C)(=O)=O)cc2C(=O)N(C)C[C@@H]1C`, the activation is -0.922%.
With `COCCCNC(=O)CNC(=O)c1nn(-c2ccc(OC)cc2)c(=O)c2ccccc12`, the activation is 5.37%.
For `C/C=C/c1ccc(OCCOc2ccc(C=O)cc2OC)c(OC)c1`, the activation is 10.7%.
In the case of `O=C(C[C@@H]1CC[C@H](NC(=O)C2CC2)[C@@H](CO)O1)NCc1ccncc1` it was -4.07%; in that of `CCn1c(C)cc(=O)cc1-c1ccc(Cl)cc1`, 9.35%; in that of `CCOc1ccc(/C=N/NC(=O)CSc2ccccn2)cc1O`, 47.7% (active).
As for `O=C(CN(CC1CCCO1)C(=O)CNS(=O)(=O)c1ccc(F)cc1)NCc1ccco1` (centres undefined), the activation was 16.2%.
With `CCn1c(SCC(=O)Nc2ccc3c(c2)OCCO3)nnc1C(C)C`, the activation is 13.3%.
On to `COc1ccc(CCNC(=O)C(=O)NCc2ccccc2C)cc1OC`, for which the activation was 30.4%.
Regarding `CNC[C@H]1Oc2ccc(NC(=O)CCC(F)(F)F)cc2C(=O)N([C@@H](C)CO)C[C@H]1C`, the activation is 4.67%.
In the case of `Cc1ccc(S(=O)(=O)N(C)c2nc3ccccc3n3c(C(C)C)nnc23)cc1` it was 66.1% (active); in that of `CO[C@H]1CN(C)C(=O)c2cc(NC(C)=O)ccc2OC[C@H](C)N(C(=O)CN(C)C)C[C@@H]1C`, 13.5%.
In the case of `O=C(CN1CCCCC1)Nc1ccccc1C(=O)NC1CC1`, the activation is 22.4%.
Regarding `O=C(O)CCCN1C(=O)c2ccccc2Sc2ncccc21`, the activation is 3.02%.
As to `O=C(C[C@H]1C=C[C@H](NC(=O)c2cccc(F)c2)[C@@H](CO)O1)NCc1ccc(Oc2ccccc2)cc1`, the activation is 8.87%.
Turning to `C[C@H]1CN([C@@H](C)CO)C(=O)c2cc(NC(=O)C3CCCCC3)ccc2O[C@H]1CN(C)S(=O)(=O)c1cn(C)cn1`, the activation is 17.4%.
In the case of `C=CCN(CC=C)S(=O)(=O)c1ccc(C(=O)Nc2sc3c(c2C(N)=O)CCCCC3)cc1` it was 47.2% (active); in that of `COc1ccc2c3c(n(C)c2c1)[C@@H](CO)N(Cc1ccccc1OC)CC31CN(CC2CCOCC2)C1`, 10%.
Consider `COc1cccc(CNC(=O)[C@@H]2[C@@H](CO)[C@@H]3Cn4c(ccc(-c5cccnc5)c4=O)[C@@H]3N2C)c1`, for which the activation is -0.31%.
On to `COC(=O)c1c(C)oc(C)c1S(=O)(=O)NCc1ccc(Cl)cc1`, for which the activation was 15.9%.
For `Cc1ccc(-c2ccc3c(c2)O[C@@H](CN(C)C(=O)NC(C)C)[C@@H](C)CN([C@H](C)CO)S3(=O)=O)cc1`, the activation is 4.12%.
Turning to `Cc1noc(C)c1NC(=O)Nc1ccc2c(c1)CC(=O)N([C@@H](C)CO)C[C@H](C)[C@@H](CN(C)C(=O)Nc1ccc3c(c1)OCO3)O2`, the activation was 5.38%.
In the case of `OC(c1ccccc1)(c1ccccc1)C1CCN(CCCOc2ccc(-c3ccsc3)cc2)CC1` it was 83.7% (active); in that of `O=C(NNC(=O)c1cccc(S(=O)(=O)Nc2ccc(Cl)cc2)c1)c1ccc(=O)[nH]c1`, 0.241%; in that of `CCSc1ccccc1C(=O)Nc1ccc2c(c1)OCO2`, -1.24%.
As for `C[C@@H]1CN([C@H](C)CO)S(=O)(=O)c2ccc(-c3ccccc3)cc2O[C@@H]1CN(C)CC1CC1`, the activation is 10.8%.
In the case of `S=C(Cc1ccc(Cl)cc1)N1CCOCC1` it was 9.43%; in that of `CCC[C@H]1CCCC/C=C\CCCC(=O)OCCN1C(=O)OC(C)(C)C`, 66.4% (active).
As to `Cc1ccc(S(=O)(=O)Nc2ccc3c(c2)C(=O)N([C@@H](C)CO)C[C@@H](C)[C@@H](CN(C)S(=O)(=O)c2ccc(C)cc2)O3)cc1`, the activation is -10.5%.
As to `COc1cccc(NC(=O)CSc2nnc(Cc3ccc(OC)c(OC)c3)o2)c1`, the activation is 37.6%.
In the case of `NC[C@H](Cc1ccccc1)NCCc1cc(C(F)(F)F)cc(C(F)(F)F)c1` it was 143% (active).
As for `CCCCCCCCCCOC(=O)Cn1c(COc2ccc(C)cc2)[n+](C)c2ccccc21`, the activation is 193% (active).
In the case of `CC(C)C#Cc1ccc2c(c1)O[C@@H](CN(C)C(=O)C1CCC1)[C@@H](C)CN([C@@H](C)CO)S2(=O)=O` it was -2.35%; in that of `C[C@@H]1CN([C@@H](C)CO)C(=O)CCCn2cc(nn2)CO[C@@H]1CN(C)S(=O)(=O)c1ccccc1C#N`, 4.61%; in that of `CC(C)(C)C(=O)c1c(N)[nH]c(C(=O)c2ccccc2)c1-c1ccc(F)cc1`, 0.681%.
Consider `COc1ccc(CN(C)C[C@H]2Oc3c(NC(=O)c4cnccn4)cccc3C(=O)N([C@H](C)CO)C[C@@H]2C)cc1`, for which the activation is 3%.
On to `CC(C)NC(=O)N1CCCCN2[C@H](CO)[C@@H](c3ccc(Br)cc3)[C@H]2C1`, for which the activation was 1.31%.
Consider `CN(CCC(=O)Nc1cc(S(=O)(=O)N(C)C)ccc1Cl)CC(=O)Nc1ccc(F)cc1`, for which the activation is -1.06%.
For `COc1ccc(CCNC(=O)CCc2ccccc2O)cc1OC`, the activation is 55.3% (active).
In the case of `C[C@@H]1CN([C@H](C)CO)C(=O)c2cccc(NC(=O)Nc3ccc4c(c3)OCO4)c2O[C@H]1CN(C)C(=O)Nc1ccc(F)cc1`, the activation is -11.4%.
Take `O=C(CN1CCCCCC1)Nc1ccc(Br)cc1[N+](=O)[O-]`: the activation is 7%.
Under `O=C(Nc1ccccc1F)N1CC(=O)N2[C@H](CO)[C@H](c3ccc(C#CC4CC4)cc3)[C@@H]2C1` stands -9.47%.
For `Cc1ccc(NC(=O)CSc2nnc(COc3ccccc3C)o2)cc1`, the activation was 6.85%.
As for `O=C(N[C@H](Cc1ccccc1)C(=O)N1CCCN(Cc2cccs2)CC1)[C@H]1O[C@@H](n2ccc(=O)[nH]c2=O)[C@H](O)[C@@H]1O`, the activation is 13%.
In the case of `COc1cccc(C#Cc2cnc3c(c2)C(=O)N([C@H](C)CO)C[C@@H](C)[C@@H](CN(C)C(=O)C2CCC2)O3)c1` it was -5.49%.
